Hits are enriched below; roughly 22% of the tested compounds scored in any of these assays.
Pf growth 48h – Primary qHTS for delayed death inhibitors of the malarial parasite plastid, 48 hour incubation; P. falciparum luciferase growth in erythrocytes, 48 h; Potency, µM (doses to about 28.7 µM), actives largely listed as inhibitors; 310,000 compounds, 5.9% hits; AID 504832, 2011
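In quantitative HTS format, infected erythrocytes bearing luciferase-reporter parasites were treated for a single generation at 37 C. Luminescence after adding detection reagent served as the growth measure.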
Pf growth 96h – Primary qHTS for delayed death inhibitors of the malarial parasite plastid, 96 hour incubation; AID 504834, 2011; 320,000 compounds, 6.9% hits; Potency, µM (highest dose often 28.7 µM), usual class: inhibitors; P. falciparum luciferase reporter growth, 96 h
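P. falciparum expressing integrated firefly luciferase, in erythrocytes at 2% hematocrit, 0.05% parasitemia, incubated with compounds 96 h at 37 C, 5% CO2. Growth inhibition read as loss of luminescence; two-generation exposure targets delayed-death apicoplast inhibitors.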
Cycloheximide cs – Cycloheximide Counterscreen for Small Molecule Inhibitors of Shiga Toxin. 300,000 compounds, 12% hits. max response, %. cell reporter, cycloheximide protein synthesis inhibition counterscreen; in the data active means max response mostly above about 13%, no sharp cut-off; inactive means mostly below about 14%; further: read at 38.3 µM for the half of the compounds with a filed dose
LmPK inh – qHTS Assay for Inhibitors of Leishmania Mexicana Pyruvate Kinase (LmPK) | Q27686 | purified LmPK, Kinase-Glo ATP luminescence, 1 h | Potency, µM (highest dose often 57.5 µM), actives largely listed as inhibitors | 290,000 compounds, 0.37% hits | AID 1721, 2009
Target sequence (Q27686 whole entry, looked up): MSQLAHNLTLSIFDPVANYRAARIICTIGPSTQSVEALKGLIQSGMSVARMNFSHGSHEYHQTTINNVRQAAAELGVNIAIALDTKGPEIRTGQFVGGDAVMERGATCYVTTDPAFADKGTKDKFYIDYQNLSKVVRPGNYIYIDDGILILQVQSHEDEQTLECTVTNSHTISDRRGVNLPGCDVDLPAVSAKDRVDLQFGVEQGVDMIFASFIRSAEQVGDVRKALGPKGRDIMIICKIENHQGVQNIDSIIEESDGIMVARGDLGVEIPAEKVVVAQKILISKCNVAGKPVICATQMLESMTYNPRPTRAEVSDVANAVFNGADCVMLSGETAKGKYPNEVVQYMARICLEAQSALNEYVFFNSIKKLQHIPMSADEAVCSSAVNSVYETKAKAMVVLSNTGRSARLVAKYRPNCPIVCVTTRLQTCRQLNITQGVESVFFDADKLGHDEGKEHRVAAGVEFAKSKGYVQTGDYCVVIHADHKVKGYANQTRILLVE
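Kinase-Glo luminescence read after 1 h RT reaction of 0.1 nM LmPK with 0.5 mM PEP and 0.1 mM ADP. Activity scaled between uninhibited and enzyme-free controls.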
Shiga inhibitor – A qHTS for Small Molecule Inhibitors of Shiga Toxin. inhibition, % at 38.7 µM. AID 2315, 2010. Vero cells, Shiga toxin protein synthesis inhibition reporter. 290,000 compounds, 9.2% hits; in the data active means inhibition mostly above about 28%, no sharp cut-off; inactive means mostly below about 43%
Large screens that a line does not name were inactive. Unless noted, the call rests on the fitted dose curve; in most records, active means well fitted inhibition curve with a large enough effect; inconclusive means small, poorly fitted or top-dose-only effect, or another doubt; inactive means no such curve, though single readings can be large or run the other way.

CN(C)S(=O)(=O)c1cccc(CSCc2cccc(S(=O)(=O)N(C)C)c2)c1	none
CCOc1ccc(C(=O)Nc2cc(C)on2)cc1	Cycloheximide cs 31, Shiga inhibitor 73
O=c1c2sc3nc(N4CCOCC4)c4c(c3c2ncn1-c1ccccc1)CCCC4	Pf growth 48h inconclusive
O=S(=O)(c1ccc2ccccc2c1)N1CCN(C(=S)Nc2ccc(F)cc2)CC1	Pf growth 48h inconclusive, Pf growth 96h inconclusive
Cc1cc(Br)ccc1SCC(=O)OCC(=O)Nc1ncc(C(F)(F)F)cc1Cl	none
CN(C)S(=O)(=O)Oc1cccc(C(=O)Nc2ccc(Cl)cc2)c1	Cycloheximide cs 44.7, Shiga inhibitor 152.8
COc1ccccc1Oc1ccc(S(=O)(=O)N2CCCCC2)cc1NC(=O)CCNC(C)=O	Pf growth 48h 12µM, Pf growth 96h 5.9µM
O=Cc1cccn1-c1nccc(-c2ccco2)n1	none
O=C1NC(NS(=O)(=O)c2ccccc2)(C(F)(F)F)C(=O)N1Cc1ccccc1 (stereo not given)	Pf growth 96h inconclusive
CN1CC(c2ccccc2)C(c2ccc(Cl)cc2)=N1 (stereo not given)	Pf growth 48h inconclusive, Pf growth 96h inconclusive
CCCCCOC(=O)Nc1nnc(CCC)s1	Pf growth 96h inconclusive, Cycloheximide cs 28
Cc1ccc(N2CC(O)(c3cccs3)[N+]3=C2CCCC3)cc1 (stereo not given)	Pf growth 48h inconclusive, Pf growth 96h 5.22µM
CCCNC(=O)c1cc(-c2ccco2)on1	Cycloheximide cs 49, Shiga inhibitor 120
CCOC(=O)C1=C(N)OC2=C(C(=O)CCC2)C12C(=O)N(C)c1ccccc12 (stereo not given)	none
COc1cccc(N/C=C/c2onc(C)c2[N+](=O)[O-])c1	none
CCn1c(CNc2ccc(Cl)cc2)nnc1SCC#N	Pf growth 96h 2.94µM
CC(C)(C)N1C(=O)[C@H]2[C@@H](c3ccc(Br)cc3)N3C(=O)N(c4cccc(Cl)c4)C(=O)[C@@]3(Cc3ccccc3)[C@H]2C1=O	Pf growth 48h 3.29µM, Pf growth 96h 4.65µM (no result: Cycloheximide cs, LmPK inh, Shiga inhibitor)
O=C(NCCCCCNC(=O)c1cccnc1)c1cccnc1	none
COc1ccc(S(=O)(=O)N2CCCC(C(=O)NCc3ccccc3)C2)cc1 (stereo not given)	Pf growth 48h inconclusive
CC1(C)CCC(=O)N2CC[C@H]3C[C@H](OC(=O)Nc4ccc(Br)cc4)C[C@@H]1[C@H]32	Cycloheximide cs 22
O=C(Nc1ccc(S(=O)(=O)NC2=NCCCCC2)cc1)c1cc(S(=O)(=O)N2CCOCC2)ccc1F	Pf growth 48h inconclusive
COC(=O)c1cccc(NC(=O)Nc2ccc(Cl)cc2)c1	Cycloheximide cs 28, Shiga inhibitor 48
COC(=O)c1sc(N/N=C/c2ccc(C(C)C)cc2)nc1C	Pf growth 48h 9.28µM, Pf growth 96h inconclusive, Shiga inhibitor 53.0
Cc1ccc(S(=O)(=O)N2[C@@H](c3ccc(Cl)cc3)C(C(=O)O)=CC[C@H]2c2ccc3c(c2)OCO3)cc1	Pf growth 48h 9.3µM, Pf growth 96h 8.3µM (no result: Cycloheximide cs, LmPK inh, Shiga inhibitor)
CC(=O)N1c2ccc(S(=O)(=O)NCCC(=O)Nc3ccc(F)cc3)cc2CC1C (stereo not given)	Pf growth 48h inconclusive
CCOc1cc(-c2noc(-c3cccnc3)n2)ccc1OC	none (no result: Pf growth 96h)
O=C(NCCC(=O)N1CCCC1)c1ccccc1Cl	Cycloheximide cs 17.5
Cc1cc(C(=O)CSc2ccc(Cl)cc2)cc(C)c1OC(=S)N(C)C	Pf growth 96h inconclusive, Cycloheximide cs 36, Shiga inhibitor 90 (no result: Pf growth 48h)
O=C(CCSc1ccccc1)Nc1ccccc1Br	Pf growth 48h inconclusive, Cycloheximide cs 40.5, Shiga inhibitor 73.8
Cc1ccc(NC(=O)CN2C(=O)CN(C)C2=O)cc1S(=O)(=O)N1CCCCC1	none
CCOc1ncccc1C(=O)Nc1ccc2nc(C)sc2c1	Cycloheximide cs 13.6, Shiga inhibitor 50.3
COC(=O)c1sccc1NC(=O)c1cccc(OC)c1	none (no result: Pf growth 48h)
CCOc1ccc(C(=O)N(c2ccccn2)C2CCCCC2)cc1	none
CC(C)CCNC(=O)c1onc(CSc2nc3ccccc3[nH]2)c1C(=O)NCCC(C)C	Pf growth 48h inconclusive, Pf growth 96h 2.33µM
O=c1/c(=C/c2ccc([N+](=O)[O-])cc2)sc2n1CCCN=2	Cycloheximide cs 35, Shiga inhibitor 46
O=C(CCc1ccccc1F)N1CCN(c2ccc(C(F)(F)F)cn2)CC1	none
O=C(COC(=O)CCSc1ccccc1)NCc1ccccc1Cl	Cycloheximide cs 19
COc1ccc(C(=O)Nc2ccccc2C(=O)NCc2cccnc2)cc1	Pf growth 96h inconclusive
C/C(CC(=O)Nc1ccc2c(c1)OCO2)=N\NC(=O)c1ccccc1N	Pf growth 48h inconclusive, Pf growth 96h inconclusive, Cycloheximide cs 59, Shiga inhibitor 101
O=C(NNc1nc2cc3c(cc2s1)OCCO3)c1ccc(F)cc1	Cycloheximide cs 32.7
O=c1c2sc3nc(N4CCOCC4)c4c(c3c2ncn1CCc1ccccc1)CCCC4	Pf growth 48h inconclusive, Pf growth 96h inconclusive
Cc1n[nH]c(=O)nc1N/N=C/c1ccc(O)c([N+](=O)[O-])c1	Pf growth 48h inconclusive, LmPK inh inconclusive
Cc1ccccc1C(=O)Nc1ccc(N(C)C)c2ccccc12	Pf growth 48h inconclusive (no result: Shiga inhibitor)
Cc1nn(Cc2ccccc2)c(C)c1NC(=O)CSc1nc2c(c(C(F)(F)F)n1)CCc1ccccc1-2	Pf growth 48h 5.2µM, Pf growth 96h 8.3µM
Cc1cc(C)nc(Nc2n[nH]c(-c3ccc(N)cc3)n2)n1	Cycloheximide cs 36, Shiga inhibitor 72 (no result: Pf growth 96h)
CN(C)S(=O)(=O)c1cccc(-c2nnc(-c3ccccc3)o2)c1	Pf growth 96h inconclusive, Cycloheximide cs 44, Shiga inhibitor 73 (no result: Pf growth 48h)
CN(CC(=O)Nc1ccc(F)cc1)CC(=O)N1CCc2ccccc21	none (no result: Cycloheximide cs, LmPK inh, Shiga inhibitor)
O=C(NCCc1ccc(Cl)cc1)c1cccc(NC2=NC3CS(=O)(=O)CC3S2)c1 (stereo not given)	none
CN(Cc1ccc(F)cc1)C(=O)c1ccc2c(c1)NC(=O)CS2	Pf growth 96h inconclusive
Nc1ccc(C(=O)N2CCN(S(=O)(=O)c3ccc(Br)cc3)CC2)cc1[N+](=O)[O-]	Pf growth 48h inconclusive, Pf growth 96h 8.3µM (no result: Cycloheximide cs, LmPK inh, Shiga inhibitor)
CSc1ccccc1C(=O)NCCSc1ccccc1	Cycloheximide cs 28.7 (no result: Pf growth 96h)
CCC(=O)NC(c1ccccc1)c1c(OC(C)=O)ccc2ccccc12 (stereo not given)	Pf growth 48h inconclusive, Pf growth 96h 10µM
COc1cccc(Nc2nc(N)nc(-c3oc4ccccc4c3C)n2)c1	Pf growth 48h inconclusive, Cycloheximide cs 41.5, Shiga inhibitor 79.1
c1ccc2c(c1)CC(N1CCN(c3cccc4c3OCCO4)CC1)C2	none (no result: Pf growth 48h, Pf growth 96h, LmPK inh)
Cc1cc(C)c(C#N)c(OCC(=O)c2ccc(Br)cc2)n1	Pf growth 48h inconclusive, Pf growth 96h 4.7µM
CCC(Sc1nc2ccncc2[nH]1)C(=O)Nc1cc(Cl)ccc1C (stereo not given)	Pf growth 96h inconclusive
COc1ccc(NC(=O)Cn2ncc(Cl)c(Cl)c2=O)cc1S(=O)(=O)N1CCOCC1	Pf growth 48h inconclusive, Pf growth 96h inconclusive, Cycloheximide cs 19

Bioassay records deposited in PubChem BioAssay by National Center for Advancing Translational Sciences (NCATS).
